Results filed as inconclusive are left out. Entries that show only a call come without a potency. Active and inactive are the calls of the source. Calls follow the shape of the full dose curve. Numbered stars: 1 amine (or outer) side, 2 acyl side, 3 side chain; on linkers, the order of the positions; unused ones are H or OH. Bridge positions count the residues as written; N and C are the ends. Square brackets hold non-standard residues; d marks the D form. Peptide text beside a SMILES is read from it. I, II: the chains in the order shown. Actinocin(9to1) = Cc1c2oc3c(C)ccc(C(=O)[*:1])c3nc-2c(C(=O)[*:2])c(N)c1=O; NMeV = CN[C@H](C(=O)O)C(C)C; Sar = CNCC(=O)O
The compounds below were run against Vitamin D3 receptor (Homo sapiens) (UniProt P11473) (assay: qHTS assay for small molecule antagonists of vitamin D receptor signaling (AID 588541; also: potency is read from the fitted curve at half-maximal effect)). Conditions: HEK293T VDR-UAS-bla, beta-lactamase ratio, antagonist mode; series mostly up to 76.7 µM.
In short: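 VDR-UAS-bla HEK293T cells (2000/well, 2% charcoal-stripped FBS) were treated with titrated compounds plus 1-alpha,25-dihydroxyvitamin D3 (50 nM or 3 nM final) for 16 h at 37 C. CCF4 beta-lactamase fluorescence was read; Hill fits gave IC50.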

Compound	Potency
CC(C)(Oc1ccc(Cl)cc1)C(=O)O	inactive
Oc1ccc(Cl)cc1Sc1cc(Cl)ccc1O	inactive
O=C(O)CCCCC(=O)O	inactive
O=C1OC(c2ccc(O)cc2)(c2ccc(O)cc2)c2ccccc21	inactive
Cc1cc(=O)n(-c2ccccc2)n1C	inactive
CC(=O)Oc1ccc(C(c2ccc(OC(C)=O)cc2)c2ccccn2)cc1	inactive
C[C@H]1C[C@H]2[C@@H]3CCC4=CC(=O)C=C[C@]4(C)[C@@]3(Cl)[C@@H](O)C[C@]2(C)[C@@]1(O)C(=O)CO	inactive
CCCCCCc1ccc(O)cc1O	inactive
CC(O)C(=O)O (centres undefined)	inactive
CC/C(=C(/CC)c1ccc(O)cc1)c1ccc(O)cc1	inactive
CN(C)C(=S)SC(=S)N(C)C	inactive
COc1cccc2c1C(=O)c1c(O)c3c(c(O)c1C2=O)C[C@@](O)(C(C)=O)C[C@@H]3O[C@H]1C[C@H](N)[C@H](O)[C@H](C)O1	8.91 µM (active)

These compounds were tested against Vitamin D3 receptor (Homo sapiens) (UniProt P11473) (assay: qHTS assay for small molecule agonists of vitamin D receptor signaling (AID 588543)). Conditions: HEK293T VDR-UAS-bla, beta-lactamase ratio, 16 h; series mostly up to 76.8 µM.
In short: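 qHTS in agonist mode: compound titrations stimulate a VDR-driven β-lactamase reporter in HEK293T cells over 16 h at 37 °C. Response normalized to 50 nM 1α,25-dihydroxyvitamin D3 = 100%, DMSO = 0%; Hill fitting gives EC50 and maximal response.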

Compound	outcome
CC(C)(Oc1ccc(Cl)cc1)C(=O)O	inactive
Oc1ccc(Cl)cc1Sc1cc(Cl)ccc1O	inactive
O=C(O)CCCCC(=O)O	inactive
CC(C)(C)CC(C)(C)c1ccc(OCCOCC[N+](C)(C)Cc2ccccc2)cc1	inactive
O=C1OC(c2ccc(O)cc2)(c2ccc(O)cc2)c2ccccc21	inactive
Cc1cc(=O)n(-c2ccccc2)n1C	inactive
Oc1c(Cl)cc(Cl)cc1Sc1cc(Cl)cc(Cl)c1O	inactive
CC(=O)Oc1ccc(C(c2ccc(OC(C)=O)cc2)c2ccccn2)cc1	inactive
C[C@H]1C[C@H]2[C@@H]3CCC4=CC(=O)C=C[C@]4(C)[C@@]3(Cl)[C@@H](O)C[C@]2(C)[C@@]1(O)C(=O)CO	inactive
CCCCCCc1ccc(O)cc1O	inactive
Oc1c(I)cc(Cl)c2cccnc12	inactive
CC(O)C(=O)O (centres undefined)	inactive
CC/C(=C(/CC)c1ccc(O)cc1)c1ccc(O)cc1	inactive
COc1cccc2c1C(=O)c1c(O)c3c(c(O)c1C2=O)C[C@@](O)(C(=O)CO)C[C@@H]3O[C@H]1C[C@H](N)[C@H](O)[C@H](C)O1	inactive
COC1=CC(=O)C[C@@H](C)[C@]12Oc1c(Cl)c(OC)cc(OC)c1C2=O	inactive
Cc1c2oc3c(C)ccc(C(=O)N[C@@H]4C(=O)N[C@H](C(C)C)C(=O)N5CCC[C@H]5C(=O)N(C)CC(=O)N(C)[C@@H](C(C)C)C(=O)O[C@@H]4C)c3nc-2c(C(=O)N[C@@H]2C(=O)N[C@H](C(C)C)C(=O)N3CCC[C@H]3C(=O)N(C)CC(=O)N(C)[C@@H](C(C)C)C(=O)O[C@@H]2C)c(N)c1=O (I: T[dV]P[Sar][NMeV] / II: T[dV]P[Sar][NMeV]; ester I:1-I:C, II:1-II:C; linker I:N-II:N via Actinocin(9to1))	inactive
CN(C)C(=S)SC(=S)N(C)C	inactive

Reference: PubChem BioAssay (NCATS)
